D2 PAM-1 = human D2 receptor positive allosteric modulation; P14416; DiscoveRx D2 beta-arrestin cells, luminescence, 90 min; 100% = 57 uM dopamine signal; potentiation, % (test concentration not listed); hit rate 0.23% among 360,000; in the data active = potentiation above about 50%; inconclusive = mostly about 30% to 49%
Target sequence (P14416 whole entry, looked up): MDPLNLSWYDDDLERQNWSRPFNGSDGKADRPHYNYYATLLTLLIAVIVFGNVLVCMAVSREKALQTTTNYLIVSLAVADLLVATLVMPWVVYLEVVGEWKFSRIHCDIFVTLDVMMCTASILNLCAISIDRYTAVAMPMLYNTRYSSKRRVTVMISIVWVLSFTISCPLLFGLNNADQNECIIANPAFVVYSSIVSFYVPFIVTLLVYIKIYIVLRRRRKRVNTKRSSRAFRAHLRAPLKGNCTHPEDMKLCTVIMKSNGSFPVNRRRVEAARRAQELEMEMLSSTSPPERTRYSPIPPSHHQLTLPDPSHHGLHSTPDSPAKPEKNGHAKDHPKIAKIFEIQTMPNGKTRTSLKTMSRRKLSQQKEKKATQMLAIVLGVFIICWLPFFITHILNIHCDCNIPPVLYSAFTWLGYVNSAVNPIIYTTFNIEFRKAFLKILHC
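PathHunter beta-arrestin assay in DiscoveRx D2 cells. Compounds were added with an EC20 of dopamine (50 nM final) for 90 min at 37 deg C. Luminescence was read 1 h after detection reagent, with 57 uM dopamine as the EC100 control.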
D2 ag-1 = D2 dopamine receptor (human) agonism. P14416. HEK293 T-REx D2 cells, calcium flux agonist mode. activation, % at 2 µM. hit rate 0.53% among 340,000. AID 485358;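 active = activation over 3 SD above normal in the single-dose calcium agonist read, cut at about 30% in these data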
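Agonism scored from kinetic calcium signal (1 read/sec, 180 s) following compound pin transfer, after a 10 s baseline. Cells: HEK293 Trex line expressing inducible D2 receptor coupled to calcium, dye-loaded after overnight culture at 30 C.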
D2 ag-2 = agonists of human D2 dopamine receptor (beta-arrestin). P14416. AID 624465. hit rate 0.084% among 360,000. DiscoveRx PathHunter D2 beta-arrestin, luminescence, 90 min; 100% = 57 uM dopamine signal. activation, % (concentration not given with the values); in the data active = activation above about 40%; inconclusive = between about 15% and that limit
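DiscoveRx PathHunter D2 beta-arrestin cells (2,100/well) attached overnight, then compound-stimulated 90 min at 37 C in HBSS/10 mM HEPES/0.1% Tween-20 buffer; beta-galactosidase complementation read by luminescence after 1 h at ambient temperature. Dopamine 57 uM final (EC100) as control.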
D2 PAM-2 = positive allosteric modulators of human D2 dopamine receptor; hit rate 0.34% among 340,000; HEK293 T-REx D2, calcium flux, EC20 dopamine potentiation; P14416; potentiation, % at 10 µM;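 active = potentiation over 3 SD above the plate norm, cut at about 30% in these data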
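Tetracycline-induced Hek293 Trex D2 cells, force-coupled to calcium, loaded with no-wash calcium dye. Compound added with 180 s kinetic read for agonism, then EC20 dopamine and a further 180 s read for potentiation.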
D2 antag = D2 dopamine receptor (human) antagonism; P14416; HEK293 TREx D2 cells, calcium flux, dopamine EC80; inhibition, % at 10 µM; hit rate 2% among 340,000; AID 485344; in the data active = inhibition above about 30%; inactive = below that, where a call was filed
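Antagonism is scored as inhibition of an EC80 dopamine-evoked calcium signal in a force-coupled, tetracycline-inducible HEK293 T-REx D2 line, with compound present 180 s before agonist.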
Each line names hits and unclear results; the compound was inactive in the other large screens. Shown are actives, neighbours in structure and some others; about 2.4% of the full set was active somewhere.

CCOC(=O)c1cccc(NC(=O)N2CC(CC)Sc3ccccc32)c1 (centres undefined)	none (no result: D2 PAM-1, D2 ag-2, D2 antag)
CC1(C)C(=O)Nc2ccccc2N1C(=O)COC(=O)C1CCCCC1	none
Cc1cc2oc(C(=O)Nc3c(C)n(C)n(-c4ccccc4)c3=O)cc(=O)c2cc1C	none (no result: D2 PAM-1, D2 ag-1, D2 ag-2, D2 antag)
Cc1cccc(NC(=S)NC2CCN(Cc3ccccc3)CC2)c1C	D2 antag 93.9
CCCC(=O)Oc1c(Sc2ccc(Cl)cc2)c(C)nn1-c1ccccc1	none (no result: D2 PAM-1, D2 ag-2, D2 antag)
O=C(CN(c1cccc(C(F)(F)F)c1)S(=O)(=O)c1ccccc1)N1CCOCC1	D2 ag-2 inconclusive
O=C(C1CC1)N(Cc1ccco1)c1nc(-c2ccccc2)cs1	D2 PAM-2 30
Cc1ccc(-n2ncc(C#N)c2/N=C/N2CCN(C)CC2)cc1	D2 antag 37
C=CCOc1ccccc1CN1CCC(CO)(CCOc2ccccc2)CC1	D2 antag 63.8
CCOC(=O)c1ccc(N2C(=O)c3[nH]nc(-c4ccc(C)cc4)c3C2c2ccc(O)c(OCC)c2)cc1 (centres undefined)	none (no result: D2 PAM-1, D2 ag-2, D2 antag)
Cc1ccc(F)c(S(=O)(=O)NC(=O)C2(C)CCN2C(=O)c2ccccc2)c1 (centres undefined)	none (no result: D2 ag-1, D2 PAM-2, D2 antag)
COc1ccc(NC(=O)c2cc(C(C)=O)n3ccccc23)cc1	none (no result: D2 PAM-1, D2 ag-2, D2 antag)
COc1ccc(C(O)(CCC(C)C)C(CN2CCOCC2)c2ccc(Cl)cc2)cc1 (centres undefined)	D2 PAM-2 41.0
Cc1cc(N2CCCC2)nc(N2C3CCC2CC(O)(c2ccc(F)cc2)C3)n1 (centres undefined)	D2 antag 42 (no result: D2 PAM-1, D2 ag-2)
Cn1c(N2CCOCC2)c(/C=N/OC(=O)c2ccc(F)cc2)c2ccccc21	D2 PAM-1 141, D2 ag-2 inconclusive
COc1ccc(/C=C/C(=O)c2ccc(C(=O)/C=C/c3ccc(OC)c(OC)c3)cc2)cc1OC	D2 antag 34
CNC(=O)c1nn(-c2ccc(Cl)cc2)ccc1=O	D2 antag 33
Cc1cccc(NC(=S)NCCc2ccccc2)c1C	none
CN(C)S(=O)(=O)c1ccc(-c2csc(N/N=C/c3ccc(O)cc3)n2)cc1	D2 PAM-1 57, D2 ag-2 inconclusive
COc1ccc(OC)c(NC(=O)C2CCCN(S(=O)(=O)c3ccc4[nH]c(=O)ccc4c3)C2)c1 (centres undefined)	none (no result: D2 PAM-1, D2 ag-2, D2 antag)
COc1cccc(-n2ccnc2SCC(=O)Nc2ccccc2)c1	D2 antag 50.4
CCn1c(COc2cccc3ccccc23)nnc1SCC(N)=O	D2 PAM-2 36.6
N=c1c(C(=O)NCC2CCCO2)cc2c(=O)n3ccccc3nc2n1Cc1ccc(Cl)cc1 (centres undefined)	D2 antag 55
COCC(=O)Nc1cc(C(=O)Nc2ccccc2C)ccc1Cl	D2 antag 31.5
COc1ccc(C(=O)N2CCC(C(=O)N3CCN(c4ccc(OC)cc4)CC3)CC2)cc1	none
C=CCc1ccccc1OCC(O)CN1CCN(Cc2ccc3c(c2)OCO3)CC1 (centres undefined)	D2 antag 64
CCN(C(=O)N(CC)c1ccccc1)c1ccccc1	D2 antag 42.5
O=C(/C=C/c1ccco1)NCCc1ccccc1	D2 antag 31.7
Cc1ccc(-n2ncc3c(=O)[nH]c(SCC(=O)N4CCOCC4)nc32)cc1	none
CCC(CC)C(=O)N(c1ccc(F)cc1)C1C=CS(=O)(=O)C1 (centres undefined)	D2 antag 73
Cc1ccccc1OCC(O)Cn1c(=N)n(CCN2CCOCC2)c2ccccc21 (centres undefined)	D2 PAM-2 40
CCS(=O)(=O)N1CCN(c2ccccc2F)CC1	none
COc1ccc(S(=O)(=O)n2nc(C)c(S(=O)(=O)N3CCCCC3)c2C)cc1	none (no result: D2 PAM-1, D2 ag-2, D2 antag)
O=C(CCC(=O)N1CCc2ccccc21)Nc1ccccc1	D2 antag 36
CC(C)c1nnc(NC(=O)CCC(=O)Nc2ccc(Cl)cc2)s1	D2 antag 41
Cc1ccc(CNC(=O)CN(c2ccc(Cl)cc2Cl)S(=O)(=O)c2ccccc2)cc1	none (no result: D2 PAM-1, D2 ag-2, D2 antag)
CCN(C(=O)Cc1c(C(=O)O)[nH]c2ccccc12)c1ccc(OC)cc1	D2 antag 53.3
Cn1c(-n2cccc2)c(-c2c(-c3ccccc3)[nH]c3c2c(=O)n(C)c(=O)n3C)c(=O)n(C)c1=O	none (no result: D2 PAM-1, D2 ag-2, D2 antag)
Cc1nc2c3ccccc3n(CCN3CCCCC3)c2s1	D2 antag 40 (no result: D2 PAM-1, D2 ag-2)
COc1ccccc1N1CCN(Cc2cc(=O)n3ccsc3n2)CC1	D2 PAM-2 40.9
Cc1ccc(S(=O)(=O)N2CCOCC2)cc1C(=O)OC1CCOC1=O (centres undefined)	D2 antag 40.9
CCCCn1c(-c2ccc(OC(F)F)cc2)nc2c1c(=O)[nH]c(=O)n2CC(C)C	D2 PAM-2 33
CCN(CC)C(=O)c1cc(S(=O)(=O)N2CCCCC2)c[nH]1	D2 antag 32.7
Cc1cc(C(=O)NCCN2CCN(c3cccc(Cl)c3)CC2)n(-c2ccccc2)n1	none
C=CCNCCCCOc1ccccc1-c1ccccc1	D2 antag 49.2
CCc1ccc(C2CC(c3ccccc3)Nc3nc(N)nn32)cc1 (centres undefined)	none
CSc1ccc(C(=O)Nc2cc(S(=O)(=O)N3CCOCC3)ccc2N2CCOCC2)cc1[N+](=O)[O-]	none (no result: D2 ag-1, D2 PAM-2, D2 antag)
COc1ccc(NC(=O)CSc2nc3ccccc3n2CC(=O)N(C)C2CCCCC2)cc1	none (no result: D2 PAM-1, D2 ag-2, D2 antag)
CC1CCCN(CCCNC(=O)C2CCCN(c3ncnc4c3nc3n4CCCCC3)C2)C1 (centres undefined)	none
Cc1[nH]c(=O)c(C#N)cc1-c1csc(-c2ccccc2)n1	D2 antag 38.7
O=C(CSc1nnnn1Cc1ccccc1)NCC(=O)c1ccccc1	none
COc1ccccc1N1CCN(CCCCNC(=O)c2ccc3ccccc3c2)CC1	D2 antag 75.4 (no result: D2 PAM-1, D2 ag-1, D2 ag-2, D2 PAM-2)
O=C(O)c1n[nH]c2c1CCCCC2	none
O=C(c1ccc(N2C(=O)C3CC=C(Cl)CC3C2=O)cc1)N1CCCCC1 (centres undefined)	D2 antag 37.7
CNC(=S)N(CCc1cccc(C)c1)Cc1cc2cc(OC)c(OC)cc2[nH]c1=O	D2 antag 30.3
CCOc1ccc(C(CC(=O)O)NC(=O)C(CC)c2ccccc2)cc1 (centres undefined)	D2 antag 35
COc1cccc(-c2nc(CS(=O)(=O)CC(=O)NC3CC3)c(C)o2)c1	none
